PubChem BioAssay (NCI)
About 79,000 compounds went through this panel and 15% of them were active in at least one assay; those are over-represented in the sample as a whole. Activity calls are given as the source filed them. No stated cut-off is given here; in the data, active means growth inhibition above about 70%; inactive means the rest.

Key:
[1] = NCI Yeast Anticancer Drug Screen. Data for the rad52 strain (AID 147);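 further: 0% = growth of vehicle-treated control cultures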; conditions: S. cerevisiae rad52 mutant growth inhibition, hits give high values
Summary of the method: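 Genetically altered yeast (DNA damage repair defect) treated with compound; inhibition calculated relative to vehicle.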

[2] = NCI Yeast Anticancer Drug Screen. Data for the rad50EPP+ strain (AID 151);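 further: 0% = growth of vehicle-treated control cultures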; conditions: S. cerevisiae rad50 mutant strain, hits give high values
Summary of the method: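 Strain rad50EPP+; compound exposure; % growth inhibition vs vehicle.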

[3] = NCI Yeast Anticancer Drug Screen. Data for the rad50 strain (AID 155);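 further: 0% = growth of vehicle-only cultures of the same strain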; conditions: S. cerevisiae rad50 strain growth inhibition, hits give high values
Summary of the method: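 Inhibition values express reduced yeast growth in compound-treated cultures relative to vehicle-treated controls.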

[4] = NCI Yeast Anticancer Drug Screen. Data for the mec2-1 strain (AID 157); conditions: S. cerevisiae mec2-1 strain, hits give high values
Summary of the method: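 Cells of the genetically defined mec2-1 yeast strain are incubated with test compound. Inhibition of growth is calculated against vehicle-treated controls.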

[5] = NCI Yeast Anticancer Drug Screen. Data for the rad14 strain (AID 159);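 further: 0% = growth of vehicle-treated control cultures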; conditions: S. cerevisiae rad14 strain growth inhibition, hits give high values
Summary of the method: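 A mutant yeast strain defective in DNA damage repair is treated with compound; inhibition of its growth is scored against untreated, vehicle-exposed cultures.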

[6] = NCI Yeast Anticancer Drug Screen. Data for the sgs1 mgt1 strain (AID 161);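 further: 0% = growth of cultures given vehicle only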; conditions: S. cerevisiae sgs1 mgt1 strain, hits give high values
Summary of the method: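 Mutant yeast exposed to compound; growth scored against vehicle-only wells.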

[7] = NCI Yeast Anticancer Drug Screen. Data for the CLN2oe strain (AID 163);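 further: 0% = growth of vehicle-only control cultures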; conditions: S. cerevisiae CLN2oe strain, hits give high values
Summary of the method: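 Strain altered in cell-cycle control, incubated with compound; growth compared to solvent-treated controls.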

[8] = NCI Yeast Anticancer Drug Screen. Data for the cln2 rad14 strain (AID 165);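 further: 0% = growth equal to vehicle treated cultures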; conditions: S. cerevisiae cln2 rad14 strain, hits give high values
Summary of the method: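 The screen exposed genetically defined yeast (cln2 rad14) to test compounds and scored growth inhibition relative to vehicle-treated controls.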

[9] = NCI Yeast Anticancer Drug Screen. Data for the bub3 strain (AID 167); conditions: S. cerevisiae bub3 mutant strain, hits give high values
Summary of the method: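 Steps: expose the mutant yeast strain to compound; grow alongside vehicle-treated cultures; measure growth; express inhibition against the vehicle cultures.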

[10] = NCI Yeast Anticancer Drug Screen. Data for the wt2 strain (AID 169);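 further: 0% = growth of vehicle-treated yeast cultures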; conditions: S. cerevisiae wt2 strain growth inhibition, hits give high values
Summary of the method: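 Steps: yeast strain treated with compound; growth recorded; inhibition calculated relative to cultures given vehicle alone.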

[11] = NCI Yeast Anticancer Drug Screen. Data for the mlh1 strain (AID 171);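 further: 0% = growth of vehicle-treated control cultures of the same strain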; conditions: S. cerevisiae mlh1 strain growth inhibition, hits give high values
Summary of the method: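 Yeast screen: mutant strain plus compound, growth scored against vehicle control wells.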

[12] = NCI Yeast Anticancer Drug Screen. Data for the sgs1 strain (AID 173);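 further: 0% = growth of vehicle-only control cultures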; conditions: S. cerevisiae sgs1 mutant, hits give high values
Summary of the method: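 Inhibition of yeast growth served as the measure. The mutant strain was treated with each compound, and growth was normalised to cultures receiving vehicle alone.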

[13] = NCI Yeast Anticancer Drug Screen. Data for the mlh1 rad18 strain (AID 175); conditions: S. cerevisiae mlh1 rad18 strain growth inhibition, hits give high values
Summary of the method: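 Compound-treated yeast growth, normalised to vehicle controls. Strain bears defined DNA repair mutations.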

[14] = NCI Yeast Anticancer Drug Screen. Data for the rad18 strain (AID 177); conditions: S. cerevisiae rad18 mutant growth inhibition, hits give high values
Summary of the method: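 Inhibition values reflect reduced yeast growth compared with vehicle-treated controls, using a strain engineered with a DNA damage repair defect.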

[15] = NCI Yeast Anticancer Drug Screen. Data for the mgt1 strain (AID 153); conditions: S. cerevisiae mgt1 mutant growth inhibition, hits give high values
Summary of the method: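 Read-out: yeast growth inhibition vs vehicle control. Strain mgt1, drawn from a panel altered in DNA damage repair or cell cycle control.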

[16] = at 5.0 µM (retest, dose inferred, filed as 0.5)
[17] = at 50.0 µM (retest, dose inferred, filed as 5.0)

Measured: growth inhibition

O=[N+]([O-])/C(C(Cl)=C(Cl)Cl)=C1/OCCS1
active: [1]; at 3.7 µM 72% | [1]; at 11.0 µM 97% | [1]; at 33.0 µM 99% | [1]; at 100.0 µM 99% | [2]; at 33.0 µM 77% | [3]; at 11.0 µM 95% | [3]; at 33.0 µM 99% | [3]; [17] 100% | [3]; at 50.0 µM 90.5% | [3]; at 100.0 µM 99% | [4]; at 11.0 µM 97% | [4]; at 33.0 µM 98% | [4]; [17] 100% | [4]; at 50.0 µM 93.6% | [4]; at 100.0 µM 98% | [5]; at 11.0 µM 96% | [5]; at 33.0 µM 99% | [5]; at 100.0 µM 98% | [6]; [17] 100% | [6]; at 50.0 µM 90.6% | [7]; at 11.0 µM 94% | [7]; at 33.0 µM 98% | [7]; at 100.0 µM 99% | [8]; [17] 99% | [8]; at 50.0 µM 91% | [9]; at 11.0 µM 90% | [9]; at 33.0 µM 99% | [9]; [17] 100% | [9]; at 50.0 µM 92.5% | [9]; at 100.0 µM 98% | [10]; at 11.0 µM 95% | [10]; at 33.0 µM 99% | [10]; at 100.0 µM 99% | [11]; at 11.0 µM 97% | [11]; at 33.0 µM 99% | [11]; at 100.0 µM 98% | [12]; at 3.7 µM 78% | [12]; at 11.0 µM 97% | [12]; at 33.0 µM 99% | [12]; at 100.0 µM 99% | [13]; [17] 100% | [13]; at 50.0 µM 86.2%
inactive: [1]; at 1.2 µM 30% | [2]; at 1.2 µM 20% | [2]; at 3.7 µM 37% | [2]; at 11.0 µM 61% | [2]; at 100.0 µM 64% | [3]; at 1.2 µM 19% | [3]; at 3.7 µM 56% | [3]; [16] 16% | [4]; at 1.2 µM 24% | [4]; at 3.7 µM 55% | [4]; [16] 11% | [5]; at 1.2 µM 14% | [5]; at 3.7 µM 39% | [6]; [16] 40% | [7]; at 1.2 µM 15% | [7]; at 3.7 µM 44% | [8]; [16] -2% | [9]; at 1.2 µM 6% | [9]; at 3.7 µM 27% | [9]; [16] -12% | [10]; at 1.2 µM 7% | [10]; at 3.7 µM 32% | [11]; at 1.2 µM 11% | [11]; at 3.7 µM 48% | [12]; at 1.2 µM 42% | [13]; [16] 60%

O/N=C/C1c2ccccc2-c2ccccc21
active: [1]; at 100.0 µM 97% | [3]; at 100.0 µM 97% | [4]; at 50.0 µM 99% | [4]; at 100.0 µM 72% | [5]; at 100.0 µM 96% | [8]; at 50.0 µM 96% | [9]; at 50.0 µM 98.8% | [12]; at 100.0 µM 88% | [13]; at 50.0 µM 97.3% | [14]; at 33.0 µM 74% | [14]; at 100.0 µM 97%
inactive: [1]; at 1.2 µM 0% | [1]; at 3.7 µM 6% | [1]; at 11.0 µM 20% | [1]; at 33.0 µM 58% | [2]; at 1.2 µM -1% | [2]; at 3.7 µM 7% | [2]; at 11.0 µM 9% | [2]; at 33.0 µM 28% | [2]; at 100.0 µM 51% | [3]; at 1.2 µM -1% | [3]; at 3.7 µM -6% | [3]; [16] -199% | [3]; at 11.0 µM 24% | [3]; at 33.0 µM 62% | [3]; [17] 58% | [3]; at 50.0 µM 56.2% | [4]; at 1.2 µM 3% | [4]; at 3.7 µM 1% | [4]; [16] -53% | [4]; at 11.0 µM -15% | [4]; at 33.0 µM 21% | [4]; [17] -13% | [5]; at 1.2 µM -1% | [5]; at 3.7 µM -1% | [5]; at 11.0 µM 9% | [5]; at 33.0 µM 51% | [6]; [16] -59% | [6]; [17] 30% | [6]; at 50.0 µM 50.8% | [7]; at 1.2 µM -3% | [7]; at 3.7 µM -3% | [7]; at 11.0 µM -6% | [7]; at 33.0 µM 2% | [7]; at 100.0 µM 53% | [8]; [16] -57% | [8]; [17] 8% | [9]; at 1.2 µM -6% | [9]; at 3.7 µM -2% | [9]; [16] -70% | [9]; at 11.0 µM -7% | [9]; at 33.0 µM 0% | [9]; [17] -15% | [9]; at 100.0 µM 59% | [11]; at 1.2 µM 4% | [11]; at 3.7 µM -6% | [11]; at 11.0 µM -3% | [11]; at 33.0 µM 18% | [11]; at 100.0 µM 64% | [12]; at 1.2 µM 0% | [12]; at 3.7 µM -2% | [12]; at 11.0 µM 0% | [12]; at 33.0 µM 44% | [13]; [16] -102% | [13]; [17] 39% | [14]; at 1.2 µM 2% | [14]; at 3.7 µM 11% | [14]; at 11.0 µM 44%

CC(=O)C1(O)Cc2c(O)c3c(c(O)c2C(OC2CC(N)C(O)C(C)O2)C1)C(=O)c1ccccc1C3=O (stereo unspecified)
inactive: [2]; at 1.2 µM 55% | [15]; at 1.2 µM 4% | [15]; at 3.7 µM 45% | [3]; [16] 24% | [4]; at 1.2 µM 15% | [4]; at 3.7 µM 50% | [4]; [16] -32% | [4]; [17] 47% | [5]; at 1.2 µM -4% | [5]; at 3.7 µM 33% | [6]; [16] -25% | [6]; [17] 65% | [7]; at 1.2 µM -1% | [7]; at 3.7 µM 46% | [8]; [16] -15% | [8]; [17] 41% | [9]; at 1.2 µM -7% | [9]; at 3.7 µM 8% | [9]; [16] -42% | [9]; [17] 16% | [11]; at 1.2 µM 1% | [11]; at 3.7 µM 22% | [12]; at 1.2 µM -14% | [12]; at 3.7 µM 60% | [14]; at 1.2 µM 1% | [14]; at 3.7 µM 60%
active: [1]; at 1.2 µM 82% | [1]; at 3.7 µM 92% | [1]; at 11.0 µM 95% | [1]; at 33.0 µM 96% | [1]; at 100.0 µM 97% | [2]; at 3.7 µM 92% | [2]; at 11.0 µM 97% | [2]; at 33.0 µM 98% | [2]; at 100.0 µM 98% | [15]; at 11.0 µM 92% | [15]; at 33.0 µM 97% | [15]; at 100.0 µM 98% | [3]; at 1.2 µM 86% | [3]; at 3.7 µM 92% | [3]; at 11.0 µM 94% | [3]; at 33.0 µM 97% | [3]; [17] 85% | [3]; at 50.0 µM 89.4% | [3]; at 100.0 µM 98% | [4]; at 11.0 µM 90% | [4]; at 33.0 µM 95% | [4]; at 50.0 µM 92.9% | [4]; at 100.0 µM 98% | [5]; at 11.0 µM 89% | [5]; at 33.0 µM 96% | [5]; at 100.0 µM 97% | [6]; at 50.0 µM 91% | [7]; at 11.0 µM 93% | [7]; at 33.0 µM 98% | [7]; at 100.0 µM 99% | [8]; at 50.0 µM 87.9% | [9]; at 11.0 µM 91% | [9]; at 33.0 µM 97% | [9]; at 50.0 µM 90.2% | [9]; at 100.0 µM 98% | [11]; at 11.0 µM 90% | [11]; at 33.0 µM 96% | [11]; at 100.0 µM 98% | [12]; at 11.0 µM 93% | [12]; at 33.0 µM 97% | [12]; at 100.0 µM 98% | [14]; at 11.0 µM 94% | [14]; at 33.0 µM 96% | [14]; at 100.0 µM 98%
